Source: publication PMC4336329 (PLoS ONE, 2015)
Screen size: about 310,000 compounds; about 14,000 (4.5%) showed an effect of 50% or more. The effect is printed as a negative number. Only a selection was taken, and strong results are over-represented in it overall.

biological target: human ether-à-go-go-related gene (hERG) potassium channel (human, UniProt Q12809); assay: primary screen, population patch clamp on CHO cells stably expressing hERG; higher = less effect of the substance
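Note: peak tail current of the secondary pulse compared with the same well before compound.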

Chain of human ether-à-go-go-related gene (hERG) potassium channel (Q12809 whole entry, looked up): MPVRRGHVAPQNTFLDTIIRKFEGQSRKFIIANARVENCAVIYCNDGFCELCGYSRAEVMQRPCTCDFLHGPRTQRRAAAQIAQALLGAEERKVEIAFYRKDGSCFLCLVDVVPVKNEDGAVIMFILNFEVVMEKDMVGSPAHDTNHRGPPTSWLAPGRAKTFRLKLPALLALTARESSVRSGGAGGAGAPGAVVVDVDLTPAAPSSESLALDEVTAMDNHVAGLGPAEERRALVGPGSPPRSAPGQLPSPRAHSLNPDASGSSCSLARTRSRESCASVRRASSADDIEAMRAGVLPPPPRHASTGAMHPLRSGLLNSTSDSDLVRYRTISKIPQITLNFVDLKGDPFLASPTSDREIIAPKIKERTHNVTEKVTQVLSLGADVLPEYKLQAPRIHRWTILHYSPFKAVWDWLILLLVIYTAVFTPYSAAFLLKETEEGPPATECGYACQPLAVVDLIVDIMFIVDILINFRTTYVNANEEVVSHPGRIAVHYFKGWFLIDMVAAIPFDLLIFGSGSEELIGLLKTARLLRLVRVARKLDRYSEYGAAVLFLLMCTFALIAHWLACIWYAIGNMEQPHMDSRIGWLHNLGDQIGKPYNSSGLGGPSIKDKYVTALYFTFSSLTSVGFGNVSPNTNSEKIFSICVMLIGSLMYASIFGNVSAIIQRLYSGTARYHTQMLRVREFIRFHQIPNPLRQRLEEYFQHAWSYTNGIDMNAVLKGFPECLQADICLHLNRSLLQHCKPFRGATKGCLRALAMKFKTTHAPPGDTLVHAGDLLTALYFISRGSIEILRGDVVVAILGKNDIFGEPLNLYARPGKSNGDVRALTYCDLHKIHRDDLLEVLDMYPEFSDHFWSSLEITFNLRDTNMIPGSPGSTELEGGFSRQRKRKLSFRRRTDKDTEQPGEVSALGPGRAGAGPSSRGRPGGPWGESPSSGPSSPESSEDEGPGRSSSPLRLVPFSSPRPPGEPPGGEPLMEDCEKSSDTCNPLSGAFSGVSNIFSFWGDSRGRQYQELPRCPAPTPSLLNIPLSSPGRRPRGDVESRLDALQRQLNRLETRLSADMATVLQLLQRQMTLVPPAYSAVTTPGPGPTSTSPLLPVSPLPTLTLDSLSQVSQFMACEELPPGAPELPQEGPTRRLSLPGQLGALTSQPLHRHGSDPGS

SMILES	hERG current change (%, negative = inhibition) at 10uM [%]
CN(CCO)C(=O)c1ccc(-c2nn(C)c(=O)c3ccccc23)cc1	10.9
COc1ccc(-n2c(-c3ccccc3Br)nc3ccccc3c2=O)cc1	-20.9
CSc1ccc(CN(C)C(C)C(=O)NCc2ccccc2)cc1 (stereo not shown)	-32.8
COc1ccccc1NS(=O)(=O)c1ccc(C(=O)NCC2(N(C)C)CCCCC2)cc1	3.78
O=C(NCc1ccccc1)C1C(=O)N(Cc2ccccc2)C(=O)C1C1(O)CCCC1 (stereo not shown)	2.87
COc1ccc(-c2cc3c(=O)n(CC(=O)NCCCc4ccccc4)ncn3n2)cc1	7.35
CCN(CC(=O)NCc1ccc(F)cc1)C(=O)C1CCN(C(=O)Nc2ccccc2)CC1	-7.79
COc1ccc(Cl)c(N2CCN(CCCNC(=O)Nc3ccc(C)cc3)CC2)c1	-72.4
c1ccc(CSc2nnnn2-c2ccccc2)cc1	-3.94
CC(Oc1ccc(Br)cc1)C(=O)Nc1nc(-c2ccccn2)cs1 (stereo not shown)	-5.7
O=C1NC(=O)N(Cc2ccccc2)C1=O	26.4
Cc1ccc(N2N=C(C(=O)O)CCC2=O)cc1Cl	-45.2
CCN1CCN(c2cc(C)c3cc(NC(=O)CCC(=O)Nc4ccc(OC)c(OC)c4)ccc3n2)CC1	4.85
CCC(C)(C)n1nnnc1C(c1ccccc1F)N1CCN(C(=O)c2ccco2)CC1 (stereo not shown)	-13.9
CCCNC(=O)C1(CC2CC(c3ccccc3)=NO2)CCN(C(=O)OC(C)(C)C)CC1 (stereo not shown)	-48.6
CCCCNC(=O)c1cccc(NC(=O)C(=O)c2ccccc2NC(C)=O)c1	-19.1
COc1cc2c(cc1OC)CN(CCC(C)c1ccc(Cl)cc1)CC2.O=C(O)/C=C\C(=O)O (stereo not shown)	-72.1
CCn1c2ccccc2c2cc(NC(=O)COC(=O)c3cc(OC)c(OC)cc3OC)ccc21	-3.41
Cc1ccccc1C(=O)N1CCC(C(=O)N2CCN(c3ncccn3)CC2)CC1	7.94
Cc1ccccc1OCC(=O)Nc1ccc2c(c1)OCO2	-7.9
CCN(CC)CCC(=O)N1c2ccccc2CCc2ccc(NC(=O)OC)cc21.Cl	-8.57
O=C(N/N=C/c1cc([N+](=O)[O-])ccc1O)Nc1ccccc1	18.2

SMILES	hERG current change (%, negative = inhibition) at 10uM [%]
O=C(/C=C/c1ccccc1Cl)NCCCn1ccnc1	-17
COc1ccc(C(CCNCc2ccc(N(C)C)cc2)c2ccccc2OC)cc1 (stereo not shown)	-71.1
CCOC(=O)c1cc(NC(=O)CNCC(c2ccccc2)N(C)C)cc(C(=O)OCC)c1.O=C(O)C(=O)O (stereo not shown)	-57.7
Cc1oc2c(c(C)cc3oc(=O)c(CC(=O)N[C@@H](CC(C)C)C(=O)O)c(C)c32)c1C	15.8
O=C(Nc1ccnn1C1CCN(CCCc2ccccc2)CC1)c1ccccc1	-80.8
CCCOP(=O)(c1ccc(N(C)C)cc1)C(O)c1ccc(Cl)cc1 (stereo not shown)	9.5
CN(Cc1c(F)cccc1Cl)S(=O)(=O)c1cccs1	-19.8
Cc1cccc(OCC(O)CN2CC3(C)CC2CC(C)(C)C3)c1 (stereo not shown)	-67.6
COc1ccc(CNC(=O)CN(C)Cc2ccc(SC)cc2)cc1	-65.2
Br.CC(C)CC(N)C(=O)OCc1ccc([N+](=O)[O-])cc1 (stereo not shown)	7.33
COCCCNc1ncnc2c1nc1n2CCCC1	18.6
COc1ccc(C(=O)/C=C/C(=O)N(Cc2ccccc2)C(C(=O)NC2CCCCC2)c2ccncc2)c(O)c1 (stereo not shown)	-19.3
O=C(NCc1ccco1)c1ccccc1	8.8
COCCN1Cc2cccc(C(=O)Nc3ccc(S(=O)(=O)N4CCCCC4)cc3)c2C1=O	-4.49
CCOc1ccc(CNC(=O)c2ccc(Sc3ccc(C)cc3)c(NC(C)=O)c2)cc1OC	-21.5
CCOC(=O)CN1C(=O)CSc2ccccc21	0.699
CCOc1ccc(NC(=O)C(=O)NCCN2CCN(S(=O)(=O)c3ccc(C)cc3)CC2)cc1	8.62
Cc1ccc(SCC(=O)OCC(=O)N(CC(C)C)C2CCS(=O)(=O)C2)cc1C (stereo not shown)	-4.29
O=C(c1ccccc1)N1CCC(O)(c2ccc3c(c2)OCO3)CC1	-12.4
Cc1ccc(S(=O)(=O)N2CCOCC2)cc1C(=O)N1CC(C)OC(C)C1 (stereo not shown)	15.1
COC(=O)CSc1nnc(COc2ccc3ccccc3c2)o1	19
CC(=O)CCC(=O)N1CCCC(N2CCN(c3cccc(Cl)c3)CC2)C1 (stereo not shown)	-2.63

SMILES	hERG current change (%, negative = inhibition) at 10uM [%]
Cc1ccc(C(=O)N[C@H](C(=O)OCC(=O)NC2CCS(=O)(=O)C2)C(C)C)cc1 (stereo partly shown)	11.6
COc1ccc(N2CCN(Cc3cc(=O)oc4cc(C)c(Cl)cc34)CC2)cc1	8.44
Cc1nn(CC(=O)N2CCN(c3ccccc3)CC2)c(C)c1[N+](=O)[O-]	-9.49
COc1ccccc1C(=O)COC(=O)c1ccccc1OCC(=O)Nc1ccc(SC(F)F)cc1	12.6
O=C(O)CCc1nc2ccccc2c(=O)[nH]1	38.7
O=C(CCS(=O)(=O)c1ccc(Cl)cc1)Nc1ccc(N2CCOCC2)cc1	-6.95
COc1ccc(C(O)P(=O)(OCc2ccccc2)c2ccc(N(C)C)cc2)cc1 (stereo not shown)	15.4
Cc1c(Cl)c([N+](=O)[O-])nn1CC(=O)N1CCN(Cc2ccccc2)CC1	-71
CCOC(=O)C1(CCc2ccccc2)CCN(C(=O)c2cc(C)nc(C)n2)CC1	-11
O=C(N/N=C/c1ccco1)c1cc(-c2ccccc2)nc2ccccc12	2.45
CCN(CC)CCNC(=O)c1ccccc1N	-5.76
COc1cc(O)c(C(CCN2CCCC2)c2ccc(N(C)C)cc2)c(OC)c1 (stereo not shown)	-10
CC1(C)Cc2c(cnn2-c2ccc(F)cc2)C(NC(=O)c2cnccn2)C1 (stereo not shown)	-37.6
COc1ccccc1C(=O)COC(=O)CSC(C)C(=O)Nc1cc(C)on1 (stereo not shown)	-13.7
CCOC(=O)C1CCCN(Cc2ccccc2OCC)C1 (stereo not shown)	-2.92
N#C/C(=C\c1ccc([N+](=O)[O-])cc1)C(=O)NCCCn1ccnc1	-59.5
C=CCOC(=O)C1=C[C@@H](c2ccccc2)[C@H](CCCO)[C@@H](OCC)O1	-9.65
Cn1c(=O)c2cc(S(=O)(=O)NCCC(=O)NCCC3=CCCCC3)ccc2n(C)c1=O	-15.8
O=C(O)C[C@H]1c2cc(C(F)(F)F)ccc2S(=O)(=O)N1C1CCCCC1	30.3
Clc1ccc(CNc2nnnn2-c2ccccc2)c(Cl)c1	20.7
CNC(=O)c1ccsc1NC(=O)C1CCN(S(=O)(=O)c2ccc(Cl)s2)CC1	-54.9
O=C(COC(=O)c1cc(S(=O)(=O)N2CCCCC2)ccc1N1CCOCC1)NCCc1ccc(F)cc1	-25.5

SMILES	hERG current change (%, negative = inhibition) at 10uM [%]
CC1CCN(CCCCOc2ccc(Br)cc2)CC1	-69.4
COc1ccc(-c2nnn(Cc3nc(N)nc(N4CCCCC4)n3)n2)cc1	-9.06
Cc1ccc(-n2c(N)cc(=O)nc2SCC(=O)NC2CCCCC2)cc1C	8.7
CCN1CCN(c2cc(C)c3cc(NC(=S)N4CCN(c5ccccc5)CC4)ccc3n2)CC1	-0.088
NC(=O)C1CCN(CC(=O)Nc2cc(Cl)ccc2Oc2ccccc2)CC1	-67
O=C1c2oc3ccccc3c(=O)c2C(c2ccccn2)N1Cc1ccccc1 (stereo not shown)	5.53
CC(C)(c1ccccc1)c1ccc(OCC(O)CN2CCCC2)cc1.Cl (stereo not shown)	-60.3
Cc1ccc(-c2nnc(SCC(=O)Nc3ccccc3F)o2)cc1	6.53
CC1CCN(C(=O)COC(=O)c2cc(Cl)cc(Cl)c2N)CC1	-19.9
OCCC1CN(Cc2ccncc2)CCN1C1CCCC1 (stereo not shown)	-8.58
Cc1cc(C(=O)N/N=C/c2cccc([N+](=O)[O-])c2)c(C)n1-c1ccccc1	8.8
Cc1nc(N2CCN(C(=O)c3ccco3)CC2)c2c3c(sc2n1)CCCC3	-64.1
COc1cc(NC(=O)c2cc3ccccc3o2)c(OC)cc1Cl	16.3
CC(C)NCc1cccc([N+](=O)[O-])c1.O=C(O)C(=O)O	3.39
O=C(CN1CCN(c2ccccc2)CC1)Nc1ccc(Oc2ccccc2)cc1	15.6
COc1cc(OC)nc(NC(=O)CN2CCN(c3ccc(F)cc3)CC2)n1	-20.1
COC(=O)c1c(NC(=O)CS(=O)(=O)c2ccccc2)sc(C)c1C	-21.6
O=C(CCN1C(=O)COc2ccccc21)NCCCN1CCN(c2ccc(F)cc2)CC1	-63.7
CC(C)(C)C1CCC(C(=O)Nc2nccs2)CC1 (stereo not shown)	9.99
